Data reported in the OligoGym collection.

Biological target: UNC5D
Assay: pooled miR-30 sensor sort-seq; sequence = guide strand
Conditions: shRNA
Also: reference of the scale not given here.

Question: With TAGATCAACACGTGTCTCCTAG as the sequence, how does the sensor-assay potency score (higher = more potent) read?
Answer: 1.06

Question: How did the sensor-assay potency score (higher = more potent) turn out when TAACCAACCTCTAAGTAGCTGA was run?
Answer: 0.224

Question: For TAAATTAACTTTATGATGCTAC, which sensor-assay potency score (higher = more potent) is on record?
Answer: -0.135

Question: Which sensor-assay potency score (higher = more potent) does the source give for TAGATAACTAGATCAACACGTG here?
Answer: -0.0609

Question: How did the sensor-assay potency score (higher = more potent) turn out when TTGACAATAATCTTGTCTCATC was run?
Answer: -0.801

Question: TACATTTGTTTATCAATCCTGA was tested. Which sensor-assay potency score (higher = more potent) did it give?
Answer: -0.0896

Question: With TTAAAATGTATCAAACATCTAA as the sequence, how does the sensor-assay potency score (higher = more potent) read?
Answer: 0.16

Question: Which sensor-assay potency score (higher = more potent) does the source give for TTTGTGATGACACAGTACCCAC here?
Answer: -1.26

Question: With TTAGAAAAAACAACTTTCCGTA as the sequence, how does the sensor-assay potency score (higher = more potent) read?
Answer: 0.101

Question: Which sensor-assay potency score (higher = more potent) does the source give for TACATTTCTATAGAAATCCTAT here?
Answer: -0.569

Biological target: UPK1A
Assay: as above
Conditions: shRNA

Question: Which sensor-assay potency score (higher = more potent) does the source give for ATGGCTATCAGCATGACCGGGA here?
Answer: -0.114

Question: TACGTGAGGACCATGGACCGGC was tested. Which sensor-assay potency score (higher = more potent) did it give?
Answer: 0.148

Question: Which sensor-assay potency score (higher = more potent) does the source give for TTGGTGAACAGGTAGTCCATGT here?
Answer: -0.409

Question: For TAGGACGTGATGCAGGAGGCGC, which sensor-assay potency score (higher = more potent) is on record?
Answer: -1.09

Question: How did the sensor-assay potency score (higher = more potent) turn out when TCTTGCTCAATCATGACGCGGT was run?
Answer: 0.151

Question: With TAGCAGGCCCACCACAACTGGA as the sequence, how does the sensor-assay potency score (higher = more potent) read?
Answer: -1.8

Question: For TACTGGTCGGCTGTCACCCATA, which sensor-assay potency score (higher = more potent) is on record?
Answer: -1.44

Question: How did the sensor-assay potency score (higher = more potent) turn out when TAGAAGGTCAGCATCTGCTTGG was run?
Answer: -0.08

Question: With TATGGTCTCAGCAAACAGGGAC as the sequence, how does the sensor-assay potency score (higher = more potent) read?
Answer: -0.387

Question: With TTGGACACCATGTAGTCACGGT as the sequence, how does the sensor-assay potency score (higher = more potent) read?
Answer: 0.419

Question: With TAGCTGTCGATGGCGTGGCCGA as the sequence, how does the sensor-assay potency score (higher = more potent) read?
Answer: -1.49

Biological target: UQCRQ
Assay: as above
Conditions: shRNA

Question: For ATAAAACACTACAAACTGCGGC, which sensor-assay potency score (higher = more potent) is on record?
Answer: 0.284

Question: Which sensor-assay potency score (higher = more potent) does the source give for AACGGTGACAAGCTGTAGCTGA here?
Answer: 0.0218

Question: How did the sensor-assay potency score (higher = more potent) turn out when TGGATCTCTCGAACTCTTCAGT was run?
Answer: -0.739

Question: Which sensor-assay potency score (higher = more potent) does the source give for TGCTCGAACGGTGACAAGCTGT here?
Answer: -0.735

Question: For TGTAGCTGATCACATGCCGCAT, which sensor-assay potency score (higher = more potent) is on record?
Answer: -0.74

Question: Which sensor-assay potency score (higher = more potent) does the source give for TTCTTCCTCTTGGATCTCTCGA here?
Answer: -0.853

Question: TCGAACGGTGACAAGCTGTAGC was tested. Which sensor-assay potency score (higher = more potent) did it give?
Answer: -0.337

Question: Which sensor-assay potency score (higher = more potent) does the source give for TATTGTGTCTTTGAGACACTAC here?
Answer: -0.42

Question: For TCGAACTCTTCAGTCCCCCATG, which sensor-assay potency score (higher = more potent) is on record?
Answer: -1.13

Question: With TAAAACACTACAAACTGCGGCA as the sequence, how does the sensor-assay potency score (higher = more potent) read?
Answer: 0.151

Question: How did the sensor-assay potency score (higher = more potent) turn out when TCCTTTAGTGAAGACGTGCGGA was run?
Answer: -0.407

Biological target: USO1
Assay: as above
Conditions: shRNA

Question: With TACACGAACAAGCTGTAGCATT as the sequence, how does the sensor-assay potency score (higher = more potent) read?
Answer: -0.757

Question: Which sensor-assay potency score (higher = more potent) does the source give for TTATAGTCTCGGTCTCTCCTTG here?
Answer: 0.0783

Question: How did the sensor-assay potency score (higher = more potent) turn out when TTATCATTGAAATAAATCGAAA was run?
Answer: -1.61

Question: TATGATATAATCTCTATTGTTC was tested. Which sensor-assay potency score (higher = more potent) did it give?
Answer: -0.231

Question: TAGGATAGTACAAAGCTGCTGC was tested. Which sensor-assay potency score (higher = more potent) did it give?
Answer: 0.88

Question: TTTCTGATCTTGATCGGCCAAG was tested. Which sensor-assay potency score (higher = more potent) did it give?
Answer: -1.48

Question: Which sensor-assay potency score (higher = more potent) does the source give for TTTTAATGTAGAAACCTGCTGC here?
Answer: 0.733

Question: Which sensor-assay potency score (higher = more potent) does the source give for TACCAATACACGAACAAGCTGT here?
Answer: 0.107
